Assay results from the supplement of paper PMC12494721.
Structures can show the parent of a compound that is named as a salt.

Each compound was assayed on Ruminococcus gnavus DSM 108212 (assay: fold change of Tryptamine concentration vs plate DMSO controls (fold change (ratio)); higher = more amine produced, active = hit call of the paper (significant change in both replicates, either direction)). Conditions: incubation time: 27 h, anaerobic, 37 °C.
Method in brief: (§1)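 Extracts of whole anaerobic mGAM cultures were analysed for amines by LC–triple-quadrupole MS with dynamic MRM and external calibration curves, with drift corrected within batch. Four gut strains were grown at 37 °C for 27 h in 80 µL wells with compounds at 20 µM final, sweeteners at 50 µM final. Each value expresses fold change over plate DMSO controls. The average of 2 biological replicates is shown.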
With `N[C@@H](CSCCCO)C(=O)O` [Fudosteine] (20 µM) the “fold change of Tryptamine concentration” value was 1 (inactive). `CC1=C(C(=O)O)N2C(=O)[C@@H](NC(=O)[C@H](N)C3=CCC=CC3)[C@H]2SC1` [Cephradine monohydrate] (20 µM) was tested, and the “fold change of Tryptamine concentration” value was 1 (inactive). For `Nc1ncnc2c1ncn2[C@@H]1O[C@H](CO)[C@@H](O)[C@@H]1O` [Vidarabine] (20 µM), the “fold change of Tryptamine concentration” value was 0.935 (inactive). `CC(C)(CO)[C@@H](O)C(=O)NCCC(=O)NCCSSCCNC(=O)CCNC(=O)[C@H](O)C(C)(C)CO` [D-Pantethine] (20 µM) was tested, and the “fold change of Tryptamine concentration” value was 0.986 (inactive). With `CC(=O)SCC(Cc1ccccc1)C(=O)NCC(=O)OCc1ccccc1` (stereo unspecified) [Racecadotril] (20 µM) the “fold change of Tryptamine concentration” value was 1.01 (inactive). With `O=C(CCCN1CCN(c2ccccn2)CC1)c1ccc(F)cc1` [Azaperone] (20 µM) the “fold change of Tryptamine concentration” value was 0.963 (inactive). For `C[C@H](NCc1ccc(OCc2cccc(F)c2)cc1)C(N)=O` [Safinamide] (20 µM), the “fold change of Tryptamine concentration” value was 0.99 (inactive). `CCCC(=O)N1CCCN(c2nc(N)c3cc(OC)c(OC)cc3n2)CC1` [Bunazosin hydrochloride] (20 µM) was tested, and the “fold change of Tryptamine concentration” value was 1 (inactive). With `Cc1ccc2c(c1)c1c3n2CCNC3CCC1` (stereo unspecified) [Pirlindole mesylate] (20 µM) the “fold change of Tryptamine concentration” value was 1.05 (inactive). In the case of `CC(C)(C)NC(=O)[C@@H]1CN(Cc2cccnc2)CCN1C[C@@H](O)C[C@@H](Cc1ccccc1)C(=O)N[C@H]1c2ccccc2C[C@H]1O` [Indinavir sulfate] (20 µM), the “fold change of Tryptamine concentration” value was 1.05 (inactive). With `COc1cc(Nc2c(C#N)cnc3cc(OCCCN4CCN(C)CC4)c(OC)cc23)c(Cl)cc1Cl` [Bosutinib] (20 µM) the “fold change of Tryptamine concentration” value was 0.942 (inactive). In the case of `O=C1[C@H](CC[C@H](O)c2ccc(F)cc2)[C@@H](c2ccc(O)cc2)N1c1ccc(F)cc1` [Ezetimibe] (20 µM), the “fold change of Tryptamine concentration” value was 0.858 (inactive).

Each compound was assayed on Escherichia coli IAI1 (assay: fold change of Putrescine concentration vs plate DMSO controls (fold change (ratio)); higher = more amine produced, active = hit call of the paper (significant change in both replicates, either direction)). Conditions: incubation time: 27 h, anaerobic, 37 °C.
Method in brief: as §1
With `CC#C[C@]1(O)CC[C@H]2[C@@H]3CCC4=CC(=O)CCC4=C3[C@@H](c3ccc(N(C)C)cc3)C[C@@]21C` [Mifepristone] (20 µM) the “fold change of Putrescine concentration” value was 1.01 (inactive). For `C[C@]12CC[C@@H]3c4ccc(O)cc4CC[C@H]3[C@@H]1CCC2=O` [Estrone] (20 µM), the “fold change of Putrescine concentration” value was 1.04 (inactive). In the case of `O=C(O)c1cccnc1Nc1cccc(C(F)(F)F)c1` [Niflumic acid] (20 µM), the “fold change of Putrescine concentration” value was 1.08 (inactive). For `OCCN1CCN(CCCN2c3ccccc3C=Cc3ccccc32)CC1` [Opipramol dihydrochloride] (20 µM), the “fold change of Putrescine concentration” value was 0.888 (inactive). In the case of `COCC1=C(C(=O)OC(C)OC(=O)OC(C)C)N2C(=O)[C@@H](NC(=O)/C(=N\OC)c3csc(N)n3)[C@H]2SC1` (stereo partly specified) [Cefpodoxime proxetil] (20 µM), the “fold change of Putrescine concentration” value was 0.972 (inactive). In the case of `CN(CCOc1ccc(CC2SC(=O)NC2=O)cc1)c1ccccn1` (stereo unspecified) [Rosiglitazone hydrochloride] (20 µM), the “fold change of Putrescine concentration” value was 1.17 (inactive). With `CC(C(=O)O)c1ccc(-c2ccccc2)c(F)c1` (stereo unspecified) [Flurbiprofen] (20 µM) the “fold change of Putrescine concentration” value was 1.06 (inactive). With `CCCCc1oc2ccc(NS(C)(=O)=O)cc2c1C(=O)c1ccc(OCCCN(CCCC)CCCC)cc1` [Dronedarone hydrochloride] (20 µM) the “fold change of Putrescine concentration” value was 1.16 (inactive). For `O=C(COc1ccc(Cl)cc1)N1CCN(Cc2ccc3c(c2)OCO3)CC1` [Fipexide hydrochloride] (20 µM), the “fold change of Putrescine concentration” value was 1 (inactive). `CCCCCCCCCCCCCCCC[N+](C)(C)CCN(Cc1ccc(OC)cc1)c1ncccn1` [Thonzonium bromide] (20 µM) was tested, and the “fold change of Putrescine concentration” value was 1.06 (inactive). In the case of `C#C[C@]1(O)CC[C@H]2[C@@H]3CCc4cc(OC)ccc4[C@H]3CC[C@@]21C` [Mestranol] (20 µM), the “fold change of Putrescine concentration” value was 0.949 (inactive). `OC(CCN1CCCCC1)(c1ccccc1)C1CCCCC1` (stereo unspecified) [Trihexyphenidyl-D,L hydrochloride] (20 µM) was tested, and the “fold change of Putrescine concentration” value was 1.17 (inactive). With `O=C(Cn1cnnn1)N[C@@H]1C(=O)N2C(C(=O)O)=C(CSc3nncs3)CS[C@H]12` [Ceftezole] (20 µM) the “fold change of Putrescine concentration” value was 0.749 (inactive). `CCOc1ccc(NC(N)=O)cc1` [(4-Ethoxyphenyl)urea] (50 µM) was tested, and the “fold change of Putrescine concentration” value was 0.971 (inactive). With `NC(=O)c1ncn([C@@H]2O[C@H](CO)[C@@H](O)[C@H]2O)n1` [Ribavirin] (20 µM) the “fold change of Putrescine concentration” value was 0.781 (inactive). With `CC1(C)S[C@@H]2[C@H](NC(=O)C(C(=O)O)c3ccccc3)C(=O)N2[C@H]1C(=O)O` (stereo partly specified) [Carbenicillin disodium salt] (20 µM) the “fold change of Putrescine concentration” value was 0.927 (inactive). `O=C(c1ccccc1)c1ccc2n1CCC2C(=O)O` (stereo unspecified) [Ketorolac tromethamine] (20 µM) was tested, and the “fold change of Putrescine concentration” value was 1.15 (inactive). `CN(C(=O)CN(CCO)CC(=O)N(C)C(C)(C)Cc1ccccc1)C(C)(C)Cc1ccccc1` [Oxethazaine] (20 µM) was tested, and the “fold change of Putrescine concentration” value was 1.1 (inactive). `CCOC(=O)[C@H](CCc1ccccc1)N[C@@H](C)C(=O)N1Cc2ccccc2C[C@H]1C(=O)O` [Quinapril hydrochloride] (20 µM) was tested, and the “fold change of Putrescine concentration” value was 1.09 (inactive). For `CC[N+]1(CC)CCC(=C(c2ccccc2)c2ccccc2)C1C` (stereo unspecified) [Prifinium Bromide] (20 µM), the “fold change of Putrescine concentration” value was 1.07 (inactive). With `O=P(O)(O)C(Cl)(Cl)P(=O)(O)O` [Clodronate disodium] (20 µM) the “fold change of Putrescine concentration” value was 1.02 (inactive). In the case of `CCOC(=O)[C@@](C)(N)Cc1ccc(O)c(O)c1` [Methyldopate hydrochloride] (20 µM), the “fold change of Putrescine concentration” value was 1.22 (inactive). With `O=C(NCCO[N+](=O)[O-])c1cccnc1` [Nicorandil] (20 µM) the “fold change of Putrescine concentration” value was 1.05 (inactive). For `CN1CCN(c2c(F)cc3c(=O)c(C(=O)O)cn(CCF)c3c2F)CC1` [Fleroxacin] (20 µM), the “fold change of Putrescine concentration” value was 0.785 (inactive). For `Cn1c(=O)c2c(ncn2CC(=O)O)n(C)c1=O` [Acefylline] (20 µM), the “fold change of Putrescine concentration” value was 0.93 (inactive). In the case of `CC(=O)[C@H]1CC[C@H]2[C@@H]3C[C@H](C)C4=CC(=O)CC[C@]4(C)[C@H]3[C@@H](O)C[C@]12C` [Medrysone] (20 µM), the “fold change of Putrescine concentration” value was 0.978 (inactive). With `C=C1c2c(Cl)ccc(O)c2C(O)=C2C(=O)[C@]3(O)C(O)=C(C(N)=O)C(=O)[C@@H](N(C)C)[C@@H]3[C@@H](O)[C@H]12.O=C(O)c1cc(S(=O)(=O)O)ccc1O` [Meclocycline sulfosalicylate] (20 µM) the “fold change of Putrescine concentration” value was 0.14 (active). `N[C@@H](CSCCCO)C(=O)O` [Fudosteine] (20 µM) was tested, and the “fold change of Putrescine concentration” value was 1.05 (inactive). `CC1=C(C(=O)O)N2C(=O)[C@@H](NC(=O)[C@H](N)C3=CCC=CC3)[C@H]2SC1` [Cephradine monohydrate] (20 µM) was tested, and the “fold change of Putrescine concentration” value was 1.05 (inactive). In the case of `Nc1ncnc2c1ncn2[C@@H]1O[C@H](CO)[C@@H](O)[C@@H]1O` [Vidarabine] (20 µM), the “fold change of Putrescine concentration” value was 1.11 (inactive). For `CC(C)(CO)[C@@H](O)C(=O)NCCC(=O)NCCSSCCNC(=O)CCNC(=O)[C@H](O)C(C)(C)CO` [D-Pantethine] (20 µM), the “fold change of Putrescine concentration” value was 1 (inactive). For `CC(=O)SCC(Cc1ccccc1)C(=O)NCC(=O)OCc1ccccc1` (stereo unspecified) [Racecadotril] (20 µM), the “fold change of Putrescine concentration” value was 0.991 (inactive). `O=C(CCCN1CCN(c2ccccn2)CC1)c1ccc(F)cc1` [Azaperone] (20 µM) was tested, and the “fold change of Putrescine concentration” value was 1.31 (inactive). For `C[C@H](NCc1ccc(OCc2cccc(F)c2)cc1)C(N)=O` [Safinamide] (20 µM), the “fold change of Putrescine concentration” value was 1 (inactive). With `CCCC(=O)N1CCCN(c2nc(N)c3cc(OC)c(OC)cc3n2)CC1` [Bunazosin hydrochloride] (20 µM) the “fold change of Putrescine concentration” value was 0.989 (inactive). For `Cc1ccc2c(c1)c1c3n2CCNC3CCC1` (stereo unspecified) [Pirlindole mesylate] (20 µM), the “fold change of Putrescine concentration” value was 1.06 (inactive). For `CC(C)(C)NC(=O)[C@@H]1CN(Cc2cccnc2)CCN1C[C@@H](O)C[C@@H](Cc1ccccc1)C(=O)N[C@H]1c2ccccc2C[C@H]1O` [Indinavir sulfate] (20 µM), the “fold change of Putrescine concentration” value was 1.02 (inactive). With `COc1cc(Nc2c(C#N)cnc3cc(OCCCN4CCN(C)CC4)c(OC)cc23)c(Cl)cc1Cl` [Bosutinib] (20 µM) the “fold change of Putrescine concentration” value was 1.02 (inactive). In the case of `O=C1[C@H](CC[C@H](O)c2ccc(F)cc2)[C@@H](c2ccc(O)cc2)N1c1ccc(F)cc1` [Ezetimibe] (20 µM), the “fold change of Putrescine concentration” value was 1.02 (inactive).
